Here are results for 13 compounds from PubChem BioAssay (NCI).

The panel holds about 83,000 compounds, 20% with a hit somewhere; the sample as a whole holds those more often.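 96-well plates, one dose, 48 hours. Percent growth reported; active if below 10.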 Unmarked numbers belong to inactive results. The source made the active and inactive calls.

Among the test systems are SR leukemia; RPMI-8226 leukemia; OVCAR-8 ovarian; OVCAR-5 ovarian; OVCAR-4 ovarian; SK-OV-3 ovarian; IGROV1 ovarian; OVCAR-3 ovarian; HS 578T breast; NCI/ADR-RES ovarian.
Assay in all cases: NCI-60 one-dose screen, 48 h (100 = growth as untreated, 0 = no growth, -100 = all killed)
Details in all cases: 10 µM

`Cc1cc(=O)oc2cc(OCCCCOc3ccc(/C=C/C(=O)Nc4cccc(Cl)c4)cc3)ccc12`: the growth was 55.1% in the test with SR leukemia; 57.8% in the test with RPMI-8226 leukemia; 49.7% in the test on OVCAR-8 ovarian; 82.1% in the test with OVCAR-5 ovarian; -30.5% (active) in the test with OVCAR-4 ovarian; 119% in the test with SK-OV-3 ovarian. For the same compound, the growth was 103% in the test with IGROV1 ovarian, 27.6% with OVCAR-3 ovarian, 29.5% in the test on HS 578T breast and 45.7% in the test on NCI/ADR-RES ovarian.

Take `N#Cc1ccc(-c2nn(-c3ccc(C(=O)O)cc3)cc2CNc2ccc(Oc3ccccc3)cc2)cc1`: the growth in the test on SR leukemia is 37.3%; in the test on RPMI-8226 leukemia, 22.4%; with OVCAR-8 ovarian, 39.2%; with OVCAR-5 ovarian, 81.1%; with OVCAR-4 ovarian, 73.7%; in the test with SK-OV-3 ovarian it was 111%. The growth with IGROV1 ovarian is 74.7%; in the test with OVCAR-3 ovarian, 45.1%; in the test on HS 578T breast, 53.9%; with NCI/ADR-RES ovarian it was 17.1%.

Take `COc1nccnc1NS(=O)(=O)c1ccc(NC2=C(Cl)C(=O)c3nc(C)ccc3C2=O)cc1`: the growth was 115% with SR leukemia; 94.5% with RPMI-8226 leukemia; 99.5% in the test on OVCAR-8 ovarian; 112% in the test with OVCAR-5 ovarian; 86.5% with OVCAR-4 ovarian; 91.4% in the test on SK-OV-3 ovarian. Further, the growth with IGROV1 ovarian is 113%; with OVCAR-3 ovarian, 83.2%; in the test on HS 578T breast it was 92.8%; in the test with NCI/ADR-RES ovarian it was 92.4%.

With `COc1ccc2c3nc4cc(C)c(C)cc4nc3n(CCN(C)C)c2c1`, the growth is 9.88% (active) in the test on SR leukemia; 9.26% (active) in the test with RPMI-8226 leukemia; -56.4% (active) with OVCAR-8 ovarian; 24.5% in the test with OVCAR-5 ovarian; -26.1% (active) in the test with OVCAR-4 ovarian; -12.8% (active) in the test with SK-OV-3 ovarian. In addition, the growth is -8.59% (active) in the test on IGROV1 ovarian, -47.1% (active) in the test with OVCAR-3 ovarian, 49.1% in the test with HS 578T breast and 0.91% (active) with NCI/ADR-RES ovarian.

Consider `CC(=O)Nc1ccc(-c2cn(-c3cccc(C(=O)Nc4cc(CN5CCOCC5)cc(C(F)(F)F)c4)c3)nn2)cn1`, for which the growth in the test on SR leukemia was 0.486% (active); with RPMI-8226 leukemia, 2.68% (active); with OVCAR-8 ovarian, -37% (active); in the test on OVCAR-5 ovarian it was -95% (active); with OVCAR-4 ovarian it was -82.6% (active); with SK-OV-3 ovarian it was -67.6% (active). Moreover, the growth was -84.6% (active) in the test on IGROV1 ovarian, -54.5% (active) in the test on OVCAR-3 ovarian, -46.2% (active) with HS 578T breast and 67.9% in the test on NCI/ADR-RES ovarian.

Take `NS(=O)(=O)c1ccc(NC(=O)CSc2ccc(-c3ccccc3)nn2)c(Br)c1`: the growth is 85.9% with SR leukemia; 83% in the test with RPMI-8226 leukemia; 38.3% with OVCAR-8 ovarian; 90.4% in the test on OVCAR-5 ovarian; 53.8% in the test on OVCAR-4 ovarian; 98.7% in the test with SK-OV-3 ovarian. Besides, the growth is 93.8% in the test with IGROV1 ovarian, 24.9% in the test on OVCAR-3 ovarian, 41.1% in the test with HS 578T breast and 81.6% in the test on NCI/ADR-RES ovarian.

Regarding `CN1CCN(c2ccc(C(=O)/C=C/c3ccc(OC(F)F)cc3)cc2)CC1`, the growth with SR leukemia was 6.8% (active); in the test with RPMI-8226 leukemia, 5.53% (active); in the test on OVCAR-8 ovarian, 44.8%; in the test on OVCAR-5 ovarian, 80.3%; in the test on OVCAR-4 ovarian, 59%; in the test with SK-OV-3 ovarian, 76%. The growth with IGROV1 ovarian was 27.5%; in the test with OVCAR-3 ovarian, 38.4%; in the test with HS 578T breast, 63.8%; in the test with NCI/ADR-RES ovarian, 54.7%.

Consider `CN1C(=O)N(C)C2SC(N/N=C/c3ccccc3)=NC21` (stereo not given), for which the growth with SR leukemia was 13.6%; in the test on RPMI-8226 leukemia it was 97.4%; in the test with OVCAR-8 ovarian it was 97.1%; in the test on OVCAR-5 ovarian, 94.4%; with OVCAR-4 ovarian, 94.6%; with SK-OV-3 ovarian it was 95.7%. Also, the growth in the test with IGROV1 ovarian is 64.5%; with OVCAR-3 ovarian, 25.1%; in the test on HS 578T breast, 66.1%; in the test with NCI/ADR-RES ovarian, 44.6%.

For `O=C(Nc1ccc(Cl)c([N+](=O)[O-])c1)Nc1ccc(Cl)c([N+](=O)[O-])c1`, the growth in the test with SR leukemia was 12.4%; in the test with RPMI-8226 leukemia it was -20.5% (active); with OVCAR-8 ovarian, 20.7%; in the test on OVCAR-5 ovarian, 49.8%; with OVCAR-4 ovarian it was 23.2%; in the test with SK-OV-3 ovarian, 79.4%. The growth in the test with IGROV1 ovarian is 15.3%; in the test on OVCAR-3 ovarian it was 9.61% (active); in the test with HS 578T breast, 45.1%; in the test with NCI/ADR-RES ovarian, 6.5% (active).

In the case of `CC(=O)c1cc(C(=O)c2ccc3c(c2)NC(=O)CO3)n2ccc3ccccc3c12`, the growth in the test on SR leukemia was 63.2%; with RPMI-8226 leukemia it was 62.7%; in the test on OVCAR-8 ovarian, 50.3%; in the test on OVCAR-5 ovarian it was 85.7%; with OVCAR-4 ovarian, 47.9%; with SK-OV-3 ovarian, 108%. Further, the growth is 96.2% with IGROV1 ovarian, 118% in the test on OVCAR-3 ovarian, 63.1% with HS 578T breast and 69% in the test on NCI/ADR-RES ovarian.

On to `O=C(CSc1nnc(-c2c[nH]c3ccccc23)n1-c1ccccc1)c1ccccc1`, for which the growth with SR leukemia is 81.6%; in the test with RPMI-8226 leukemia, 81.3%; in the test with OVCAR-8 ovarian, 14.7%; in the test with OVCAR-5 ovarian, 88.6%; in the test on OVCAR-4 ovarian it was -2.47% (active); in the test with SK-OV-3 ovarian it was 85.6%. The growth with IGROV1 ovarian was 55.1%; with OVCAR-3 ovarian, 60.8%; with HS 578T breast, 24.1%; in the test on NCI/ADR-RES ovarian it was 14.8%.

In the case of `CN1CCc2c(sc3ncnc(N/N=C/c4cn(-c5ccccc5)nc4-c4ccc(Cl)cc4)c23)C1`, the growth in the test on SR leukemia is 8.8% (active); with RPMI-8226 leukemia it was 23.7%; with OVCAR-8 ovarian it was -26.1% (active); in the test with OVCAR-5 ovarian, 27%; in the test with OVCAR-4 ovarian, -9.33% (active); with SK-OV-3 ovarian it was 64%. Further, the growth in the test with IGROV1 ovarian was 1.89% (active); in the test on OVCAR-3 ovarian it was -17.2% (active); in the test with HS 578T breast, 46.6%; in the test on NCI/ADR-RES ovarian it was -35.3% (active).

In the case of `CN(C)c1nc(NCCNS(=O)(=O)c2ccc(C(=O)/C=C/c3ccccc3)cc2)nc(Nc2ccc(F)cc2)n1`, the growth is -4.76% (active) in the test with SR leukemia; 18.2% in the test with RPMI-8226 leukemia; 41.9% in the test on OVCAR-8 ovarian; 38.2% in the test on OVCAR-5 ovarian; 25.2% with OVCAR-4 ovarian; 97.8% with SK-OV-3 ovarian. Besides, the growth was 8.78% (active) in the test on IGROV1 ovarian, -42.2% (active) in the test on OVCAR-3 ovarian, 72.9% with HS 578T breast and 15.7% in the test with NCI/ADR-RES ovarian.
